About 2,300 (4.1%) of roughly 56,000 […] were called active. No stated cut-off is given here; in the data, active = GI50 up to about 1.1 µM and inactive = higher. These entries were drawn from the full list. Results with a measured potency or affinity are listed apart.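 Following 48 hours of exposure in 96-well plates, responses at five concentrations were used to interpolate endpoints linearly. The concentration for 50% growth inhibition is given as GI50.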
tested on: TK-10; test: NCI tumour cell line growth inhibition, 48 h

Substance	GI50 [µM]
[Bis(aminomethyl)ethylmethylsilane]tetrachloroplatinum(IV), CHEMBL2146192	13.1
[Bis(aminomethyl)tetramethylenesilane]dichloropaltinum(II), CHEMBL2146205	32.2
[Bis(aminomethyl)dimethylsilane]tetrachloroplatinum(IV), CHEMBL2146190	9.48
[Bis(aminomethyl)diethylsilane]tetrachloroplatinum(IV), CHEMBL2146203	13.4
mu-(1,7-nanodiamine-N,N')bis-(cis-aminedichloroplatimum (II)), CHEMBL2146215	62.8
[Bis(aminomethyl)pentamethylenesilane]tetrachloropaltinum(IV), CHEMBL2146204	17.1
[Bis(aminomethyl)dimethylsilane]dichloroplatinum (II), CHEMBL2146201	24.6
cis-Bis[[(trimethylsilyl)methyl]amino]tetrachloroplatinum(IV), CHEMBL2146191	13.2
CISPLATIN, CHEMBL11359	6.64
[Bis(aminomethyl)tetramethylenesilane]tetrachloropaltinum(IV), CHEMBL2146189	9.91
[Bis(aminomethyl)pentamethylenesilane]dichloropaltinum(II), CHEMBL2146202	12.7

— ChEMBL document CHEMBL1201862, “PubChem BioAssay data set” (2004)
